From PubChem BioAssay (NCATS)
Where “and” joins values, the source holds several entries; their conditions need not be identical. Identical values can stand only once. Inconclusive results are not listed. Calls of active or inactive are those of the source. Unless noted, the call rests on the fitted dose curve.

Assays:
[1] = target: Peroxisome proliferator-activated receptor gamma (Homo sapiens) (UniProt P37231); test: qHTS assay for small molecule agonists of peroxisome proliferator-activated receptor gamma signaling (AID 588536; active means well fitted curve in the direction sought with a large enough effect in the signal ratio, with a control signal flat, not every such curve was filed as active; the % refers to the signal ratio;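 further: 0% = DMSO basal wells and 100% = rosiglitazone at 2 µM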)
Sequence of Peroxisome proliferator-activated receptor gamma (Homo sapiens) (P37231 whole entry, looked up): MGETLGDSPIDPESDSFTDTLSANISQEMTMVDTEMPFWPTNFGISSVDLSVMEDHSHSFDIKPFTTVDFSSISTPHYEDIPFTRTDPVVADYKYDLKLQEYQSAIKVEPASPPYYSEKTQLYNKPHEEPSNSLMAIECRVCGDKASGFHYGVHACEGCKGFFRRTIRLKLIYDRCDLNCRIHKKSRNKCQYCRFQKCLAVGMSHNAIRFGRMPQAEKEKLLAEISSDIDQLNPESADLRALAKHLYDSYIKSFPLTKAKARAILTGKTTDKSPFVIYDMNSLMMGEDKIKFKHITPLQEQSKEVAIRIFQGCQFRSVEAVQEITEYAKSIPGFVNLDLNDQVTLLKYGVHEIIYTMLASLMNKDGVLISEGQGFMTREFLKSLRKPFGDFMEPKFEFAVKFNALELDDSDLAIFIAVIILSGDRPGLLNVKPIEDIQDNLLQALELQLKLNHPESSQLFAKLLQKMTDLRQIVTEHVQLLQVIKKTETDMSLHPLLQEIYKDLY
In short: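 Compound treatment: 16 h, 37 C, HEK293 GeneBLAzer cells. Detection: CCF4, 2 h RT. Values: Hill-fit EC50, efficacy as % of 2 uM rosiglitazone.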

[2] = target: Vitamin D3 receptor (Homo sapiens) (UniProt P11473); test: qHTS assay for small molecule antagonists of vitamin D receptor signaling (AID 588541);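 further: receptor activated by calcitriol during compound treatment; on the % scale 0 is the no-effect control and ±100 the full control effect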
Sequence of Vitamin D3 receptor (Homo sapiens) (P11473 whole entry, looked up): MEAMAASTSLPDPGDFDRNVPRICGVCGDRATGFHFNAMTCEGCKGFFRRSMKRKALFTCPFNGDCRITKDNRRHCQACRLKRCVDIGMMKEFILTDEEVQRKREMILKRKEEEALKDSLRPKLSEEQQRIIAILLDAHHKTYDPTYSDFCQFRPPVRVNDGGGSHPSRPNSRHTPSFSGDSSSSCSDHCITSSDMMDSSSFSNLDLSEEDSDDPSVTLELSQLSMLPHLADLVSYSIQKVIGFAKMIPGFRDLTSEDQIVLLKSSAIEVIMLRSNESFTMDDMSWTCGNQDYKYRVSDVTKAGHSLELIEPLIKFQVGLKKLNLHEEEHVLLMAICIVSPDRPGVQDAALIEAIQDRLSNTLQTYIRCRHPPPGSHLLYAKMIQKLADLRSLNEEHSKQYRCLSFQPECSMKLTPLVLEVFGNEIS
In short: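 Antagonist-mode beta-lactamase reporter assay: HEK293T VDR-UAS-bla cells were exposed to titrated compound alongside 1-alpha,25-dihydroxyvitamin D3 at 3 nM final for 16 h. Values were normalized to the 50 nM agonist control and DMSO basal, with IC50 and efficacy from Hill equation fits.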

[3] = target: Vitamin D3 receptor (Homo sapiens) (UniProt P11473); test: qHTS assay for small molecule agonists of vitamin D receptor signaling (AID 588543);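 further: 0% = DMSO basal and 100% = reference agonist control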
In short: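 Reporter cells (HEK293T, VDR-UAS-bla) were seeded in medium with 2% charcoal-stripped serum and incubated 5 h, then compounds in concentration series were added for 16 h at 37 °C. Stimulation was scaled between DMSO basal and 50 nM 1α,25-dihydroxyvitamin D3.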

[4] = qHTS assay for small molecule agonists of retinoid X receptor alpha signaling (AID 588544); settings: HEK293T RXRa-UAS-bla, beta-lactamase reporter, 18 h; 530 nm emission
[5] = target: Retinoic acid receptor RXR-alpha (Homo sapiens) (UniProt P19793); test: as above
Sequence of Retinoic acid receptor RXR-alpha (Homo sapiens) (P19793 whole entry, looked up): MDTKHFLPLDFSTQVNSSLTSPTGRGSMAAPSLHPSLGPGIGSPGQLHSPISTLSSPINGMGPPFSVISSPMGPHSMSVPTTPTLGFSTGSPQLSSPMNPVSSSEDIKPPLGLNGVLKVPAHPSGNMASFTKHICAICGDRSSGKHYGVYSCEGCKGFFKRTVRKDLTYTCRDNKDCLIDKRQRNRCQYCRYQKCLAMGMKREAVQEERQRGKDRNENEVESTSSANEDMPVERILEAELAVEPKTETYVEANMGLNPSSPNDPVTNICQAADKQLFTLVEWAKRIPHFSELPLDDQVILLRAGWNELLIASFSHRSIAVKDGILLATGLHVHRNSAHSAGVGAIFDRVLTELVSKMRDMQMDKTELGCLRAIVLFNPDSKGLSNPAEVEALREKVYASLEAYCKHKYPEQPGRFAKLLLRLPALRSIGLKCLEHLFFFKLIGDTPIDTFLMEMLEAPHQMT

[6] = qHTS assay for small molecule antagonists of retinoid X receptor alpha signaling (AID 588546; active means well fitted inhibition curve with a large enough effect in the signal ratio, with a control signal flat, not every such curve was filed as active; the % refers to the signal ratio;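 further: cells stimulated with 9-cis-retinoic acid as agonist; on the % scale 0 is the no-effect control and ±100 the full control effect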); settings: HEK293T RXRa-UAS-bla, beta-lactamase ratio, antagonist mode; measured here: W530 green channel, cytotoxicity proxy
In short: (§1)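 Beta-lactamase reporter inhibition, read as CCF4 fluorescence ratio (ex 405, em 460/530 nm) after 2 h at RT. HEK293T UAS-bla cells, 2500/well, were stimulated with 9-cis-RA at 500 or 100 nM final alongside test compound for 18 h at 37 C.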

[7] = target: Retinoic acid receptor RXR-alpha (Homo sapiens) (UniProt P19793); test: as above; settings: HEK293T RXRa-UAS-bla, beta-lactamase ratio, antagonist mode
In short: as §1

[8] = target: Thyroid hormone receptor beta (Homo sapiens) (UniProt P10828); test: qHTS assay for small molecule antagonists of thyroid hormone receptor beta signaling (AID 588547; active means well fitted inhibition curve with a large enough effect in the signal ratio, with a control signal flat, not every such curve was filed as active; the % refers to the signal ratio;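 further: cells stimulated with 0.4 nM T3 agonist during compound exposure; on the % scale 0 is the no-effect control and ±100 the full control effect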); settings: TR-UAS-bla HEK293, beta-lactamase ratio, antagonist mode, 18 h
Sequence of Thyroid hormone receptor beta (Homo sapiens) (P10828 whole entry, looked up): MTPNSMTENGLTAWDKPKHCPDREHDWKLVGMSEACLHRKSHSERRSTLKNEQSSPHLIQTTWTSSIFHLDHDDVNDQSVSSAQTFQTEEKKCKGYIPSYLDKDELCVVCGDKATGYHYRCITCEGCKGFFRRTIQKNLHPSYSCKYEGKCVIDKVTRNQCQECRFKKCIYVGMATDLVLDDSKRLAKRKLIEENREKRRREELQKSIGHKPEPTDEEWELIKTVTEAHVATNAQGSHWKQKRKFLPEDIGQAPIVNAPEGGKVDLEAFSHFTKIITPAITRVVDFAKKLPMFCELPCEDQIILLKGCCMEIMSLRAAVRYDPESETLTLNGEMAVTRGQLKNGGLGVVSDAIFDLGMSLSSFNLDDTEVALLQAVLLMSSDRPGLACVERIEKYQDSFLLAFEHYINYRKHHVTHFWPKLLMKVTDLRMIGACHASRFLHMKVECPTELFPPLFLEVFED
In short: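 Inhibition of T3-driven (0.4nM final) beta-lactamase reporter activity was measured over 0.59 nM to 92 uM compound after 18 h at 37 C. The cells were GripTite HEK293 TR-UAS-bla in charcoal/dextran-stripped serum, with CCF4 ratio read-out and IC50 from Hill fits.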

[9] = target: Voltage-gated inwardly rectifying potassium channel KCNH2 (Homo sapiens) (UniProt Q12809); test: qHTS Assay for Small Molecule Inhibitors of the Human hERG Channel Activity (AID 588834; active means well fitted curve in the direction sought with a large enough effect; an effect the other way counts as inactive or inconclusive;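 further: top concentration of the series differs between compounds; on the % scale 0 is the no-effect control and ±100 the full control effect; lower thallium flux fluorescence means stronger hERG block; nearly all actives have a fitted effect of over 50% in size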)
Sequence of Voltage-gated inwardly rectifying potassium channel KCNH2 (Homo sapiens) (Q12809 whole entry, looked up): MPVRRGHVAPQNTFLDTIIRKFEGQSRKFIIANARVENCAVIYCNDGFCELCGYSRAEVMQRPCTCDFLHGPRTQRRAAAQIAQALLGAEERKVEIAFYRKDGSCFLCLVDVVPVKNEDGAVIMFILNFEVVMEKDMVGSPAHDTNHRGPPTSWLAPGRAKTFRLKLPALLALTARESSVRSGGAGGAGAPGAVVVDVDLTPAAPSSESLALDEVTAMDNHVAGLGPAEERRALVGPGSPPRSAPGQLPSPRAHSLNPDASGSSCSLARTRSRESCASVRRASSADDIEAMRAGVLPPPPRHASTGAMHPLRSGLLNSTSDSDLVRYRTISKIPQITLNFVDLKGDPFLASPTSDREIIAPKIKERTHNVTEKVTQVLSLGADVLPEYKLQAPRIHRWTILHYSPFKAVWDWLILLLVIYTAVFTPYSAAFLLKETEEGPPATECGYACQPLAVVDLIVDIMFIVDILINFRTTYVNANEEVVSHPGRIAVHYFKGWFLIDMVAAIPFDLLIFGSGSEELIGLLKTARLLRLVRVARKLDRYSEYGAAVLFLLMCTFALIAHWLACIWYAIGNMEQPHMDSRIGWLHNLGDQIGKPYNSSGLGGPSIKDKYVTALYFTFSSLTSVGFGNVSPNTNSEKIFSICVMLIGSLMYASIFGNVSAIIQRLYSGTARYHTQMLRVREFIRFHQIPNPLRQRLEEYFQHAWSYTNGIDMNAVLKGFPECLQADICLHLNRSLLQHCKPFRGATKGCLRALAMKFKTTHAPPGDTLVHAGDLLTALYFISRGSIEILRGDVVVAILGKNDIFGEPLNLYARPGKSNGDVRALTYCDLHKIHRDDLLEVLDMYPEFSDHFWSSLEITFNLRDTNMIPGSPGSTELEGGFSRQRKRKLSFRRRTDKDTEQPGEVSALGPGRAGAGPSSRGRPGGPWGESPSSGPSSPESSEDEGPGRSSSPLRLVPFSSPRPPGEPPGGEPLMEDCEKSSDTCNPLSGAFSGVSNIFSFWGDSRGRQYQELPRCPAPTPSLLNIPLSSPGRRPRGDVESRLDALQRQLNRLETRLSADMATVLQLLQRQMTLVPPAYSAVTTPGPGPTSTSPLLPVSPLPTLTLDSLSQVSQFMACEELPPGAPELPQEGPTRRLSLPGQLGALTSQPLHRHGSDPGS
In short: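 Step 1: BacMam hERG transduction of U2OS, 4 hrs RT. Step 2: overnight 37 °C, plate 2000 cells/well, 4 hr. Step 3: FluxOR load, compound 10 min, stimulate, read fluorescence.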

[10] = S16 Schwann cell viability assay (CellTiter-Glo assay) (AID 624031; active means well fitted curve in the direction sought with a large enough effect; an effect the other way counts as inactive or inconclusive;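 further: cellular ATP luminescence as a viability measure; plate controls were DMSO-treated cells for no effect and cell-free wells for full effect; nearly all actives have a fitted effect of over 70% in size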)
In short: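 Native S16 rat Schwann cells in DMEM/10% FBS without phenol red were incubated overnight, then exposed to compounds for 24 h at 37 °C/5% CO2. Viability was read as ATP luminescence (CellTiter-Glo), normalized to no-cell wells and DMSO (0%).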

[11] = S16 Schwann cell PMP22 intronic element firefly luciferase assay (AID 624032; active means well fitted curve in the direction sought with a large enough effect; an effect the other way counts as inactive or inconclusive;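 further: plate controls were DMSO for no effect and PTC124 positive control mean for full effect; nearly all actives have a fitted effect of over 30% in size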)
In short: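 Luciferase reporter of PMP22 intronic-element expression in stably transfected S16 rat Schwann cells, read by ONE-Glo luminescence after 24 h compound exposure at 37 C. Activity scaled between DMSO (0%) and positive-control PTC124; concentration-effect curves quality-classified.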

[12] = target: Peroxisome proliferator-activated receptor gamma (Homo sapiens) (UniProt P37231); test: qHTS assay for small molecule antagonists of peroxisome proliferator-activated receptor gamma signaling (AID 588537; active means well fitted inhibition curve with a large enough effect in the signal ratio, with a control signal flat, not every such curve was filed as active; the % refers to the signal ratio;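 further: reporter cells co-stimulated with 50 nM rosiglitazone agonist during compound treatment; % of control where 0% means no effect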)
In short: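 Antagonist-mode β-lactamase reporter screen run as a titration series. HEK293 PPARγ-UAS-bla cells are stimulated with rosiglitazone (50 nM final) for 16 h, then CCF4 is read at 460/530 nm. Data are scaled between DMSO and rosiglitazone and fitted to the Hill equation.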

[13] = target: Thyroid hormone receptor beta (Homo sapiens) (UniProt P10828); test: qHTS assay for small molecule agonists of thyroid hormone receptor beta signaling (AID 588545);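 further: 0% = DMSO only and 100% = 10 nM T3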
In short: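 TR-UAS-bla GripTite HEK 293 cells (2500/well, medium with 2% charcoal/dextran FBS) were treated in agonist mode for 18 h at 37 C, titrated. Beta-lactamase was read by CCF4 ratio after 2 h; normalized to 10 nM T3 (100%) and DMSO, Hill-fitted for EC50 and efficacy.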

[14] = S16 Schwann cell PMP22 intronic element beta-lactamase assay (AID 624044); settings: S16 rat Schwann cells, PMP22 element beta-lactamase FRET, 24 h; ratio activity, negative = inhibition: at 38.3 µM (top of the series) unless noted;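 further: 0% = DMSO and -100% = potassium clavulanate positive control; nearly all actives have a fitted effect of over 15% in size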
In short: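 Beta-lactamase reporter under a PMP22 intronic regulatory element in stable S16 rat Schwann cells; 24 h compound exposure. 460 nm blue signal normalized between DMSO (0%) and potassium clavulanate, with 535 nm FRET tracking viability; curves classed by r2 and response.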

[15] = target: Luciferin 4-monooxygenase (Photinus pyralis) (UniProt P08659); test: Biochemical firefly luciferase enzyme assay for NPC (AID 624030; active means well fitted curve in the direction sought with a large enough effect; an effect the other way counts as inactive or inconclusive;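 further: purified P. pyralis luciferase at 10 nM with luciferin and ATP substrate; 0% = DMSO and -100% = full luciferase inhibition by PTC124 control; nearly all actives have a fitted effect of over 70% in size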)
Sequence of Luciferin 4-monooxygenase (Photinus pyralis) (P08659 whole entry, looked up): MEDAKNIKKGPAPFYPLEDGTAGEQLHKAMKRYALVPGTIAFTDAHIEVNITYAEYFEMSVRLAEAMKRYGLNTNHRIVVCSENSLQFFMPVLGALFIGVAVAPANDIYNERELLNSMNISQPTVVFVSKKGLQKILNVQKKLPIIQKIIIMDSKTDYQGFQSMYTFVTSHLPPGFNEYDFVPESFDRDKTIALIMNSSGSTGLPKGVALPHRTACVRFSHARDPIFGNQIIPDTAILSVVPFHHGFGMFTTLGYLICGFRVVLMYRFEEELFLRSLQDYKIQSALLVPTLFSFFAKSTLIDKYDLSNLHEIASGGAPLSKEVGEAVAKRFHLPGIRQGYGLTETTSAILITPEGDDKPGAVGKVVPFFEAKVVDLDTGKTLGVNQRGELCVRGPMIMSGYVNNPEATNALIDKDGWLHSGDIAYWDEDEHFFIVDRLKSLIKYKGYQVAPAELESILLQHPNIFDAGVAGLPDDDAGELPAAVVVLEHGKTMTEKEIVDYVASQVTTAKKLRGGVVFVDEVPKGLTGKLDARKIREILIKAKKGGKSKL
In short: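 Direct inhibition of firefly luciferase enzyme (10 nM final, 50 mM Tris Acetate) assessed by luminescence within 5 minutes. Percent activity scaled between DMSO and PTC124 positive control, with concentration-effect curves classified by fit quality and response.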

Cc1ccc(S(=O)(=O)O)cc1C
-21.8%: max response [6]
inactive: outcome [1] | outcome [2] | outcome [3] | outcome [5] | max response [7] 10.6% | activity change % (negative = inhibition) [8] -0.818% | Potency [9] | Potency [10] | Potency [11]
-1.2%: max response [4]

CC[C@H]1OC(=O)[C@H](C)[C@@H](O[C@H]2C[C@@](C)(OC)[C@@H](O)[C@H](C)O2)[C@H](C)[C@@H](O[C@@H]2O[C@H](C)C[C@H](N(C)C)[C@H]2O)[C@](C)(O)C[C@@H](C)CN(C)[C@H](C)[C@@H](O)[C@]1(C)O
inactive: outcome [1] | outcome [12] | outcome [2] | outcome [3] | outcome [13] | max response [7] -8.56% | activity change % (negative = inhibition) [8] -2.15% | Potency [9] | Potency [10] | Potency [11] | ratio activity, negative = inhibition [14] -5.31%
13.1%: max response [6]

OCc1ccccc1
-9.58%: max response [6]
-12.3%: max response [4]
inactive: outcome [1] | outcome [12] | outcome [3] | outcome [5] | outcome [13] | max response [7] -2.03% | activity change % (negative = inhibition) [8] -15.9% | Potency [9] | Potency [15] | Potency [10] | Potency [11] | ratio activity, negative = inhibition [14] -1.75%

CO[C@@H]1[C@H](OC(=O)/C=C/C=C/C=C/C=C/C(=O)O)CC[C@]2(CO2)[C@H]1[C@@]1(C)O[C@@H]1CC=C(C)C
11.1%: max response [4]
inactive: outcome [1] | outcome [12] | outcome [3] | outcome [5] | outcome [13] | max response [7] 18.1% | activity change % (negative = inhibition) [8] 15% | Potency [9]
-0.294%: max response [6]

CC(C)CCCCCCc1ccc(O)cc1
inactive: outcome [1] | outcome [12] | outcome [2] | outcome [3] | outcome [13] | Potency [9] | Potency [15] | Potency [10] | Potency [11] | ratio activity, negative = inhibition [14] -8.37%

CCCCO
1.36% and -14.8%: max response [6]
-9.48% and 0.366%: max response [4]
inactive: outcome [1] | outcome [12] | outcome [2] | outcome [3] | outcome [5] | outcome [13] | max response [7] 4.41% and -4.75% | activity change % (negative = inhibition) [8] 5.68% and 1.89% | Potency [9] | Potency [15] | Potency [10] | Potency [11] | ratio activity, negative = inhibition [14] 1.65%

NC(N)=O
-4.99%: max response [6]
inactive: outcome [1] | outcome [12] | outcome [5] | outcome [13] | max response [7] -5.2% | activity change % (negative = inhibition) [8] -11.3% | Potency [9] | Potency [15] | Potency [10] | Potency [11] | ratio activity, negative = inhibition [14] 0.531%
-18.6%: max response [4]

O.O.O.O.O.O.O.O=S(=O)([O-])[O-].[Co+2]
-11.7%: max response [6]
inactive: outcome [1] | outcome [12] | outcome [5] | outcome [13] | max response [7] 6.5% | activity change % (negative = inhibition) [8] 12.3% | Potency [9] | Potency [15] | Potency [10] | Potency [11] | ratio activity, negative = inhibition [14] -3.44%
2.89%: max response [4]

C[Si](C)(C)O[Si](C)(C)C
-6.12%: max response [6]
-7.56%: max response [4]
inactive: outcome [1] | outcome [12] | outcome [2] | outcome [3] | outcome [5] | outcome [13] | max response [7] -23.1% | activity change % (negative = inhibition) [8] 22.8% | Potency [9] | Potency [15] | Potency [10] | Potency [11] | ratio activity, negative = inhibition [14] -0.118%

CCCCCCCCCCCCCCCCCC(=O)OC[C@@H](O)[C@H]1OC[C@H](O)[C@H]1O
inactive: outcome [1] | outcome [12] | outcome [2] | outcome [3] | outcome [5] | outcome [13] | max response [7] -7.79% | activity change % (negative = inhibition) [8] 11.4% | Potency [9] | Potency [15] | Potency [10] | Potency [11] | ratio activity, negative = inhibition [14] 1.3%
-3.05%: max response [6]
-15.4%: max response [4]

Oc1cccc(O)c1O
-4%: max response [4]
inactive: outcome [1] | outcome [12] | outcome [2] | outcome [3] | outcome [5] | outcome [13] | max response [7] -0.897% | activity change % (negative = inhibition) [8] -26.7% | Potency [9] | Potency [15] | Potency [10] | Potency [11] | ratio activity, negative = inhibition [14] -1.18%
-1.33%: max response [6]

OCl
inactive: outcome [1] | outcome [2] | outcome [3] | outcome [5] | outcome [13] | max response [7] 40.5% | activity change % (negative = inhibition) [8] -3.27% | Potency [9] | Potency [15] | Potency [10] | Potency [11]
-6.54%: max response [4]
1.84%: max response [6]

NCCN
-1.66%: max response [6]
inactive: outcome [1] | outcome [12] | outcome [2] | outcome [3] | outcome [5] | max response [7] -7.75% | Potency [15] | Potency [10] | Potency [11] | ratio activity, negative = inhibition [14] -0.354%
-12.8%: max response [4]

OC[C@H]1O[C@@](CO)(O[C@H]2O[C@H](CO)[C@@H](O)[C@H](O)[C@H]2O)[C@@H](O)[C@@H]1O
-0.27%: max response [4]
inactive: outcome [1] | outcome [12] | outcome [5] | outcome [13] | max response [7] 4.65% | activity change % (negative = inhibition) [8] -5.25% | Potency [9] | Potency [15] | Potency [10] | Potency [11] | ratio activity, negative = inhibition [14] 0%
-3.43%: max response [6]

OC[C@H]1O[C@@H]2O[C@H]3[C@H](O)[C@@H](O)[C@@H](O[C@H]4[C@H](O)[C@@H](O)[C@@H](O[C@H]5[C@H](O)[C@@H](O)[C@@H](O[C@H]6[C@H](O)[C@@H](O)[C@@H](O[C@H]7[C@H](O)[C@@H](O)[C@@H](O[C@H]1[C@H](O)[C@H]2O)O[C@@H]7CO)O[C@@H]6CO)O[C@@H]5CO)O[C@@H]4CO)O[C@@H]3CO
inactive: outcome [1] | outcome [12] | outcome [2] | outcome [3] | outcome [5] | outcome [13] | max response [7] -7.96% and -14.1% | activity change % (negative = inhibition) [8] 12.7% and -5.44% | Potency [9] | Potency [15] | Potency [10] | Potency [11] | ratio activity, negative = inhibition [14] 1.18%
2.15% and -14.7%: max response [6]
1.28% and -5.56%: max response [4]

OB(O)O
inactive: outcome [1] | outcome [12] | outcome [2] | outcome [3] | outcome [5] | outcome [13] | max response [7] 9.01% and 7.69% | activity change % (negative = inhibition) [8] 3.84% and -13.5% | Potency [9] | Potency [15] | Potency [10] | Potency [11] | ratio activity, negative = inhibition [14] 0.47%
-7.19% and -10.5%: max response [6]
-5.98% and -1.26%: max response [4]
